In PubChem BioAssay (NCI):
This is part of a sample that, as a whole, favours compounds with a hit. Of some 79,000 tested, about 15% had one in any assay. Unmarked numbers belong to inactive results. Activity calls are given as the source filed them. Cut-off read from the data, not from the text of the source: active = growth inhibition above about 70%; inactive = the rest.

What was measured:
[1] = NCI Yeast Anticancer Drug Screen. Data for the rad50 strain (AID 155);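 note: 0% = growth of vehicle-only cultures of the same strain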; conditions: S. cerevisiae rad50 strain growth inhibition, hits give high values
How it was run: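 Yeast carrying a defined DNA repair defect were exposed to test compounds, and growth was compared with vehicle-treated controls to give percent inhibition.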

[2] = NCI Yeast Anticancer Drug Screen. Data for the mec2-1 strain (AID 157); conditions: S. cerevisiae mec2-1 strain, hits give high values
How it was run: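 Yeast mec2-1 mutant treated with compound. Readout: growth inhibition vs vehicle controls.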

[3] = NCI Yeast Anticancer Drug Screen. Data for the sgs1 mgt1 strain (AID 161);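 note: 0% = growth of cultures given vehicle only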; conditions: S. cerevisiae sgs1 mgt1 strain, hits give high values
How it was run: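 Test agents were incubated with a DNA-repair-mutant yeast strain. Growth was then read and compared against vehicle-treated controls.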

[4] = NCI Yeast Anticancer Drug Screen. Data for the cln2 rad14 strain (AID 165);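 note: 0% = growth equal to vehicle treated cultures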; conditions: S. cerevisiae cln2 rad14 strain, hits give high values
How it was run: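 cln2 rad14 yeast strain; compound exposure; growth inhibition read vs vehicle controls.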

[5] = NCI Yeast Anticancer Drug Screen. Data for the bub3 strain (AID 167); conditions: S. cerevisiae bub3 mutant strain, hits give high values
How it was run: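 Compounds were applied to a genetically altered yeast strain carrying a cell-cycle control defect. Growth inhibition was scored against vehicle-treated controls.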

[6] = NCI Yeast Anticancer Drug Screen. Data for the mlh1 rad18 strain (AID 175); conditions: S. cerevisiae mlh1 rad18 strain growth inhibition, hits give high values
How it was run: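 Yeast w/ defined DNA-repair lesions; compound exposure; growth vs vehicle controls → % inhibition.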

[7] = at 5.0 µM (retest, dose inferred, filed as 0.5)
[8] = at 50.0 µM (retest, dose inferred, filed as 5.0)

## O=C(O/N=C(/Cc1ccccc1)c1ccccc1)c1ccccc1
[1]; [7]
  growth inhibition: -15%
[1]; [8]
  growth inhibition: 63%
[1]; at 50.0 µM
  growth inhibition: 90.3% (active)
[2]; [7]
  growth inhibition: -10%
[2]; [8]
  growth inhibition: 72% (active)
[2]; at 50.0 µM
  growth inhibition: 28.1%
[3]; [7]
  growth inhibition: -1%
[3]; [8]
  growth inhibition: 76% (active)
[3]; at 50.0 µM
  growth inhibition: 88.8% (active)
[4]; [7]
  growth inhibition: -6%
[4]; [8]
  growth inhibition: 92% (active)
[4]; at 50.0 µM
  growth inhibition: 43.6%
[5]; [7]
  growth inhibition: -17%
[5]; [8]
  growth inhibition: 66%
[5]; at 50.0 µM
  growth inhibition: 18.4%
[6]; [7]
  growth inhibition: 3%
[6]; [8]
  growth inhibition: 87% (active)
[6]; at 50.0 µM
  growth inhibition: 93.2% (active)

## O=C(O)/C=C\c1cc2ccccc2c2ccccc12
[1]; [7]
  growth inhibition: 13%
[1]; [8]
  growth inhibition: 98% (active)
[1]; at 50.0 µM
  growth inhibition: 98.8% (active)
[2]; [7]
  growth inhibition: -11%
[2]; [8]
  growth inhibition: 99% (active)
[2]; at 50.0 µM
  growth inhibition: 98.8% (active)
[3]; [7]
  growth inhibition: 18%
[3]; [8]
  growth inhibition: 98% (active)
[3]; at 50.0 µM
  growth inhibition: 98.4% (active)
[4]; [7]
  growth inhibition: 11%
[4]; [8]
  growth inhibition: 99% (active)
[4]; at 50.0 µM
  growth inhibition: 98.3% (active)
[5]; [7]
  growth inhibition: 8%
[5]; [8]
  growth inhibition: 99% (active)
[5]; at 50.0 µM
  growth inhibition: 98.5% (active)
[6]; [7]
  growth inhibition: 18%
[6]; [8]
  growth inhibition: 99% (active)
[6]; at 50.0 µM
  growth inhibition: 98.6% (active)

## O=C(/C=C/c1ccc(Cl)c(Cl)c1)CCN1CCN(CCC(=O)/C=C/c2ccc(Cl)c(Cl)c2)CC1
[1]; [7]
  growth inhibition: 36%
[1]; [8]
  growth inhibition: 98% (active)
[1]; at 50.0 µM
  growth inhibition: 82.7% (active)
[2]; [7]
  growth inhibition: 38%
[2]; [8]
  growth inhibition: 99% (active)
[2]; at 50.0 µM
  growth inhibition: 85.5% (active)
[3]; [7]
  growth inhibition: 11%
[3]; [8]
  growth inhibition: 99% (active)
[3]; at 50.0 µM
  growth inhibition: 88.1% (active)
[4]; [7]
  growth inhibition: 16%
[4]; [8]
  growth inhibition: 99% (active)
[4]; at 50.0 µM
  growth inhibition: 86.3% (active)
[5]; [7]
  growth inhibition: 14%
[5]; [8]
  growth inhibition: 98% (active)
[5]; at 50.0 µM
  growth inhibition: 82% (active)
[6]; [7]
  growth inhibition: 44%
[6]; [8]
  growth inhibition: 98% (active)
[6]; at 50.0 µM
  growth inhibition: 86.5% (active)

## Cc1cccc(/C=N/NC(=S)Nc2ccc(Cl)cc2)n1
[1]; [7]
  growth inhibition: 6%
[1]; [8]
  growth inhibition: 98% (active)
[1]; at 50.0 µM
  growth inhibition: 70% (active)
[2]; [7]
  growth inhibition: 0%
[2]; [8]
  growth inhibition: 97% (active)
[2]; at 50.0 µM
  growth inhibition: 81.8% (active)
[3]; [7]
  growth inhibition: -5%
[3]; [8]
  growth inhibition: 98% (active)
[3]; at 50.0 µM
  growth inhibition: 87% (active)
[4]; [7]
  growth inhibition: -25%
[4]; [8]
  growth inhibition: 96% (active)
[4]; at 50.0 µM
  growth inhibition: 86.5% (active)
[5]; [7]
  growth inhibition: -12%
[5]; [8]
  growth inhibition: 98% (active)
[5]; at 50.0 µM
  growth inhibition: 87.2% (active)
[6]; [7]
  growth inhibition: 35%
[6]; [8]
  growth inhibition: 98% (active)
[6]; at 50.0 µM
  growth inhibition: 88.8% (active)

## Clc1ccc2nc3c(c(N4CCCCC4)c2c1)CCCC3
[1]; [7]
  growth inhibition: 7%
[1]; [8]
  growth inhibition: 99% (active)
[1]; at 50.0 µM
  growth inhibition: 98.8% (active)
[2]; [7]
  growth inhibition: 4%
[2]; [8]
  growth inhibition: 99% (active)
[2]; at 50.0 µM
  growth inhibition: 99.2% (active)
[3]; [7]
  growth inhibition: 13%
[3]; [8]
  growth inhibition: 99% (active)
[3]; at 50.0 µM
  growth inhibition: 99.4% (active)
[4]; [7]
  growth inhibition: 2%
[4]; [8]
  growth inhibition: 99% (active)
[4]; at 50.0 µM
  growth inhibition: 99.2% (active)
[5]; [7]
  growth inhibition: 0%
[5]; [8]
  growth inhibition: 99% (active)
[5]; at 50.0 µM
  growth inhibition: 97% (active)
[6]; [7]
  growth inhibition: 11%
[6]; [8]
  growth inhibition: 98% (active)
[6]; at 50.0 µM
  growth inhibition: 99.2% (active)

## O=C1OCCCN1/N=C/c1ccc([N+](=O)[O-])o1
[1]; [7]
  growth inhibition: 16%
[1]; [8]
  growth inhibition: 59%
[1]; at 50.0 µM
  growth inhibition: 82% (active)
[2]; [7]
  growth inhibition: 4%
[2]; [8]
  growth inhibition: 31%
[2]; at 50.0 µM
  growth inhibition: 55%
[3]; [7]
  growth inhibition: 10%
[3]; [8]
  growth inhibition: 65%
[3]; at 50.0 µM
  growth inhibition: 84.8% (active)
[4]; [7]
  growth inhibition: 2%
[4]; [8]
  growth inhibition: 32%
[4]; at 50.0 µM
  growth inhibition: 42.3%
[5]; [7]
  growth inhibition: 8%
[5]; [8]
  growth inhibition: 62%
[5]; at 50.0 µM
  growth inhibition: 52.3%
[6]; [7]
  growth inhibition: 24%
[6]; [8]
  growth inhibition: 78% (active)
[6]; at 50.0 µM
  growth inhibition: 89.2% (active)

## O=C1C(CN2CCCC2)C(O)=C(c2ccccc2)N1c1ccccc1 (stereo unspecified)
[1]; [7]
  growth inhibition: 5%
[1]; [8]
  growth inhibition: 4%
[1]; at 50.0 µM
  growth inhibition: 52.2%
[2]; [7]
  growth inhibition: 1%
[2]; [8]
  growth inhibition: 9%
[2]; at 50.0 µM
  growth inhibition: 14.8%
[3]; [7]
  growth inhibition: 1%
[3]; [8]
  growth inhibition: 2%
[3]; at 50.0 µM
  growth inhibition: 75.5% (active)
[4]; [7]
  growth inhibition: -3%
[4]; [8]
  growth inhibition: 1%
[4]; at 50.0 µM
  growth inhibition: 18.6%
[5]; [7]
  growth inhibition: -6%
[5]; [8]
  growth inhibition: 1%
[5]; at 50.0 µM
  growth inhibition: 30.1%
[6]; [7]
  growth inhibition: 0%
[6]; [8]
  growth inhibition: 1%
[6]; at 50.0 µM
  growth inhibition: 43.1%
